Structures are written as SMILES. The panel holds about 83,000 compounds, 20% with a hit somewhere; the sample as a whole holds those more often.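 96-well plates, one dose, 48 hours. Percent growth reported; active if below 10.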 Values without a mark were called inactive. Active and inactive are the calls of the source.

The subject of one experiment is ACHN renal. Kind of experiment: NCI-60 one-dose screen, 48 h (100 = growth as untreated, 0 = no growth, -100 = all killed). As to conditions: 10 µM unless noted.
Turning to `COc1cnc2c(c1)C(=O)c1c-2n(CCCN2CCNCC2)c(=O)c2cc(Cl)ccc12`, the growth is -100% (active).
Same read-out and setting: next, `c1coc(CNc2c3ccccc3nc3ccccc23)c1`: 26.2%; `Cn1cnc([N+](=O)[O-])c1S(=O)(=O)Oc1ccccc1`: 17.1%; `O=c1c2cc(Br)cc(Br)c2nc(-c2ccc(Cl)cc2)n1/N=C\c1ccccc1F`: 26.4%.
On the same count and under the same terms, the same measure for `CC1=CC(=O)OC1C/C=C(\C)CCC1[C@@]2(C)CCC[C@@](C)(C(=O)O)C2CC[C@@]1(C)O` (stereo partly specified): 26.1%; for `Cn1cnc([N+](=O)[O-])c1S(=O)(=O)Oc1cccc2ccccc12`: 4.28% (active).
Regarding `COc1ccccc1CNCCCN1C(=O)c2ccc3c4c(ccc(c24)C1=O)C(=O)N(CCCOCCCCOCCCN)C3=O`, the growth is -62.2% (active).
As to `COc1cc(NCC(O)CN(CC(C)C)CC(C)C)c2ncccc2c1` (stereo unspecified), the growth was 87.6%.
As for `CC(C)(CCc1ccccn1)C(=O)CCCc1ccccn1`, the growth is 97.4%.
Regarding `COc1cccc(-c2nc3sccn3c2-c2ccnc(NCCN3CCCN(C)S3(=O)=O)n2)c1`, the growth is 54%.
The same measure, in the same setting: next, `Cc1ccc(NC(=O)c2sc3nc4c(cc3c2N)C(=O)CCC4)cc1Cl`: 109%.
Same read-out and setting: next, `COc1ccc(NC(=O)c2sc3c(=O)[nH]c(C(F)(F)F)nc3c2C)cc1`: 102%; `CCC1=CC2CN(C1)Cc1c([nH]c3ccccc13)[C@@](C(=O)OC)(c1cc3c(cc1OC)N(C)[C@H]1[C@@](O)(C(=O)OC)[C@H](OC(C)=O)[C@]4(CC)C=CCN5CC[C@]31[C@@H]54)C2` (stereo partly specified): 34.1%.
`CN1C2CCC1/C(=C\c1ccc(Cl)cc1)C(=O)/C2=C/c1ccc(Cl)cc1`: the growth was 75.7%.
`CC(C)[C@@]12C[C@@H](OC(=O)[C@H]3CO3)[C@@](C)(O1)[C@@H]1CC[C@@H](C)[C@H]1[C@@H]2OC(=O)/C=C/c1ccccc1`: the growth is 23.5%.
`OCCN(CCO)c1ccc2ccccc2c1`: the growth is 106%.
Still for that read-out and setting: next, `O=C(NCCN1CCCC1)n1cc(-c2ccncc2)c(-c2cc(O)cc(Cl)c2)n1`: 82.2%.
The same measure, in the same setting: the same measure for `CC1=C(/C=C/C(C)=C/C=C(C(=O)O)\C(C)=C\C(=O)O)C(C)(C)CCC1`: 99.9%; for `O=C1/C=C/[C@@H](O)[C@@H]2C[C@@H](O)C[C@H]2/C=C/CCC[C@H]([C@@H](O)CO)O1`: 109%.
The same measure, in the same setting: next, `O=C1C(Cl)=C(Nc2cccc3ccccc23)C(=O)c2ccccc21`: 68.2%; `Cc1ccc2c(C)c3c(ccc4ccccc43)c[n+]2c1`: 91.7%; `Nc1c(C(=O)C[C@@H](N)CO)ccc2c1C(=O)CCO2`: 45.6%.
As for `COc1ccc2c(c1)sc1nc(-c3ccccc3)c(-c3cccc4ccccc34)n12`, the growth was 49.1%.
Same read-out and setting: next, `CCOc1cc(/C=N\NC(=O)C[N+](C)(C)C)ccc1O`: 103%; `C=C1C(=O)O[C@H]2[C@H]1CC/C(COC(=O)NCc1cn(C)c3ccccc13)=C\CC[C@@]1(C)O[C@@H]21`: -36.2% (active).
Still for that read-out and setting: next, `CCCCCCCC/C=C/CCCCCCCC1=NC(C)(C)CN1C(C)C`: -78.3% (active); `Clc1ccc(-c2nc(-c3cccs3)no2)cc1`: 101%.
On the same count and under the same terms, next, `C=CCOC(=O)C1=C(C)NC2=C(C(=O)CC(C)(C)C2)C1c1ccc(OC)cc1` (stereo unspecified): 98.6%; `COc1ccc(/C=C(\C#N)c2cc(OC)c(OC)c(OC)c2)cc1`: 24.7%.
Turning to `CCOC(=O)C#Cc1c(C(=O)OCC)nnn1[C@@H]1O[C@H](COC(C)=O)[C@@H](OC(C)=O)[C@H]1OC(C)=O`, the growth was 53.2%.
The same measure, in the same setting: the same measure for `CCOC(=O)c1ccc(NC(=O)CSC(N)=O)cc1`: 102%; for `COc1cc(-c2nc(-c3ccc(-c4nc5ccc(F)cc5[nH]4)cc3)no2)cc(OC)c1OC`: 36.7%.
As for `Nc1ccc(C2=NNC(=O)Cc3cc4c(cc32)OCCO4)cc1Cl`, the growth was 53.3%.
Still for that read-out and setting: the same measure for `COc1cc(/C=C2\CN(C(=O)OC(C)(C)C)C/C(=C\c3ccc(O)c(OC)c3)C2=O)ccc1O`: 100%.
In the case of `CCN1C(=O)N(CC)C2C1N=C(SC)N2/N=C/C=C/c1ccccc1OC` (stereo unspecified), the growth was 23.2%.
Consider `N#CCCn1cnc2c(N)ncnc21`, for which the growth was 94%.
On to `COc1ccc(C2c3cccn3-c3ccccc3N2C(C)=O)cc1` (stereo unspecified), for which the growth is 99%.
As to `COc1ccccc1/C=C/C(=O)CCC(=O)O`, the growth is 101%.

The test system of a further experiment is CAKI-1 renal. Described as above. As to conditions: 10 µM unless noted.
On to `COc1cnc2c(c1)C(=O)c1c-2n(CCCN2CCNCC2)c(=O)c2cc(Cl)ccc12`, for which the growth was 33.1%.
`c1coc(CNc2c3ccccc3nc3ccccc23)c1`: the growth was 41%.
The same measure, in the same setting: next, `Cn1cnc([N+](=O)[O-])c1S(=O)(=O)Oc1ccccc1`: 62.9%; `O=c1c2cc(Br)cc(Br)c2nc(-c2ccc(Cl)cc2)n1/N=C\c1ccccc1F`: 27%; `CC1=CC(=O)OC1C/C=C(\C)CCC1[C@@]2(C)CCC[C@@](C)(C(=O)O)C2CC[C@@]1(C)O` (stereo partly specified): 32.9%.
Still for that read-out and setting: next, `Cn1cnc([N+](=O)[O-])c1S(=O)(=O)Oc1cccc2ccccc12`: -20.9% (active).
As for `COc1ccccc1CNCCCN1C(=O)c2ccc3c4c(ccc(c24)C1=O)C(=O)N(CCCOCCCCOCCCN)C3=O`, the growth was -4.24% (active).
`COc1cc(NCC(O)CN(CC(C)C)CC(C)C)c2ncccc2c1` (stereo unspecified): the growth was 99.2%.
Consider `CC(C)(CCc1ccccn1)C(=O)CCCc1ccccn1`, for which the growth is 98%.
For `COc1cccc(-c2nc3sccn3c2-c2ccnc(NCCN3CCCN(C)S3(=O)=O)n2)c1`, the growth was 50.7%.
In the case of `Cc1ccc(NC(=O)c2sc3nc4c(cc3c2N)C(=O)CCC4)cc1Cl`, the growth is 85.9%.
On the same count and under the same terms, the same measure for `COc1ccc(NC(=O)c2sc3c(=O)[nH]c(C(F)(F)F)nc3c2C)cc1`: 85.4%.
Still for that read-out and setting: next, `CCC1=CC2CN(C1)Cc1c([nH]c3ccccc13)[C@@](C(=O)OC)(c1cc3c(cc1OC)N(C)[C@H]1[C@@](O)(C(=O)OC)[C@H](OC(C)=O)[C@]4(CC)C=CCN5CC[C@]31[C@@H]54)C2` (stereo partly specified): 44.3%.
On to `CN1C2CCC1/C(=C\c1ccc(Cl)cc1)C(=O)/C2=C/c1ccc(Cl)cc1`, for which the growth was 68%.
As to `CC(C)[C@@]12C[C@@H](OC(=O)[C@H]3CO3)[C@@](C)(O1)[C@@H]1CC[C@@H](C)[C@H]1[C@@H]2OC(=O)/C=C/c1ccccc1`, the growth is 46.6%.
Same read-out and setting: the same measure for `OCCN(CCO)c1ccc2ccccc2c1`: 97.3%; for `O=C(NCCN1CCCC1)n1cc(-c2ccncc2)c(-c2cc(O)cc(Cl)c2)n1`: 109%; for `CC1=C(/C=C/C(C)=C/C=C(C(=O)O)\C(C)=C\C(=O)O)C(C)(C)CCC1`: 117%.
Consider `O=C1/C=C/[C@@H](O)[C@@H]2C[C@@H](O)C[C@H]2/C=C/CCC[C@H]([C@@H](O)CO)O1`, for which the growth is 97.6%.
For the compound `O=C1C(Cl)=C(Nc2cccc3ccccc23)C(=O)c2ccccc21`, the growth was 25.4%.
The same measure, in the same setting: the same measure for `Cc1ccc2c(C)c3c(ccc4ccccc43)c[n+]2c1`: 75.9%; for `Nc1c(C(=O)C[C@@H](N)CO)ccc2c1C(=O)CCO2`: 29.8%.
Still for that read-out and setting: next, `COc1ccc2c(c1)sc1nc(-c3ccccc3)c(-c3cccc4ccccc34)n12`: 29.3%; `CCOc1cc(/C=N\NC(=O)C[N+](C)(C)C)ccc1O`: 95.9%; `C=C1C(=O)O[C@H]2[C@H]1CC/C(COC(=O)NCc1cn(C)c3ccccc13)=C\CC[C@@]1(C)O[C@@H]21`: -18.7% (active).
On the same count and under the same terms, next, `CCCCCCCC/C=C/CCCCCCCC1=NC(C)(C)CN1C(C)C`: 31.2%; `Clc1ccc(-c2nc(-c3cccs3)no2)cc1`: 99.5%.
Consider `C=CCOC(=O)C1=C(C)NC2=C(C(=O)CC(C)(C)C2)C1c1ccc(OC)cc1` (stereo unspecified), for which the growth was 80.8%.
For the compound `COc1ccc(/C=C(\C#N)c2cc(OC)c(OC)c(OC)c2)cc1`, the growth is 41.4%.
On the same count and under the same terms, the same measure for `CCOC(=O)C#Cc1c(C(=O)OCC)nnn1[C@@H]1O[C@H](COC(C)=O)[C@@H](OC(C)=O)[C@H]1OC(C)=O`: 4.56% (active); for `CCOC(=O)c1ccc(NC(=O)CSC(N)=O)cc1`: 108%; for `COc1cc(-c2nc(-c3ccc(-c4nc5ccc(F)cc5[nH]4)cc3)no2)cc(OC)c1OC`: 47.3%.
Consider `Nc1ccc(C2=NNC(=O)Cc3cc4c(cc32)OCCO4)cc1Cl`, for which the growth is 48.4%.
The same measure, in the same setting: the same measure for `COc1cc(/C=C2\CN(C(=O)OC(C)(C)C)C/C(=C\c3ccc(O)c(OC)c3)C2=O)ccc1O`: 74.2%; for `CCN1C(=O)N(CC)C2C1N=C(SC)N2/N=C/C=C/c1ccccc1OC` (stereo unspecified): 25%; for `N#CCCn1cnc2c(N)ncnc21`: 97%.
On the same count and under the same terms, next, `COc1ccc(C2c3cccn3-c3ccccc3N2C(C)=O)cc1` (stereo unspecified): 84.2%; `COc1ccccc1/C=C/C(=O)CCC(=O)O`: 99%.

Source of the values: PubChem BioAssay (NCI).
